# Hits are enriched below; roughly 3.8% of the tested compounds scored in any of these assays.
# Gli-Sufu block = Gli-Sufu pathway antagonism | Sufu-KO-LIGHT fibroblasts, Gli luciferase reporter luminescence | inhibition, % at 5 µM | actives 0.74% (n = 340,000);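 active = inhibition above about 55%, limit read from the data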;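 note: 0% = DMSO-treated cells and 100% = wells with medium but no cells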
# 697 NFkB inh = lowers PMA/ionomycin-induced NF-kB signal in 697 B cells | 697 B-cell NF-kB luciferase reporter, 16 h | inhibition, % at 4 µM | actives 0.33% (n = 330,000) | AID 435022; in the data active = inhibition above about 35%
# Jurkat NFkB inh = lowers PMA/ionomycin-induced NF-kB signal in Jurkat cells. inhibition, % at 4 µM. PMA/ionomycin-induced NF-kB luciferase reporter, luminescence. actives 0.53% (n = 330,000); in the data active = inhibition above about 50%
# Shn3 inh set2 = Schnurri-3 reporter inhibition in Clone20 osteoblasts | Clone20 osteoblast Shn3 3'UTR firefly luciferase, 24 h | inhibition, % at 12.5 µM | actives 0.52% (n = 360,000) | AID 588674;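 active = mean inhibition of at least 75% with every replicate also reaching 75%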;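 note: 0% = median of neutral control wells and 100% = pilot-screen positive control compound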
# Mdm2-MdmX inh = inhibitors of human Mdm2/MdmX interaction; inhibition, % at 8 µM; actives 3% (n = 330,000); AID 485346; SaOS-2 split-luciferase Mdm2/MdmX complementation, luminescence;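 active = inhibition of at least 50% at 8 µM in the primary screen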
# Mdm2-MdmX conf = confirmation of human Mdm2/MdmX interaction inhibitors; actives 55% (n = 10,000); shares compounds with Mdm2-MdmX inh; AID 489028; inhibition, % at 8 µM; Mdm2-MdmX binding, luminescent assay; in the data active = inhibition above about 40%
# Full FLuc ctr = inhibits full-length luciferase, flagging false Mdm2/MdmX hits. actives 77% (n = 6,200). SaOS-2 full-length luciferase counterscreen, luminescence. inhibition, % at 8 µM. shares compounds with Mdm2-MdmX inh;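 active = mean inhibition at 8 µM reaching about 37%, which flags the compound as non-specific, limit read from the data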;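 note: p53-null SaOS-2 cells with luciferase driven by a doxycycline-inducible promoter; compound on cells about two nights before reading with doxycycline added after day one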
# * marks the source's active call; other numbers are inactive results; nt = no result given; ! = not active in a repeat.
SMILES,Gli-Sufu block,697 NFkB inh,Jurkat NFkB inh,Shn3 inh set2,Mdm2-MdmX inh,Mdm2-MdmX conf,others
COc1ccc(-c2nc3c(c(=O)n(C)c(=O)n3C)n2CC2CC(c3ccccc3)=NO2)cc1OC (centres undefined),-11.6,-4.4,43.0,9.9,61.0*,44.6*,Full FLuc ctr=89.2*
Cc1cc(C)cc(C(=O)OCC(=O)Nc2ncccn2)c1,1.2,16.5,-0.7,-11.1,1.5,nt,
Cc1ccc(C(=O)c2oc3ccccc3c2NC(=O)c2cc(-c3cc(C)ccc3O)n[nH]2)cc1,-6.0,6.1,5.4,1.2,77.6*,31.9,Full FLuc ctr=72.3*
COC(=O)Cc1[nH]n(-c2ccccc2)c(=O)c1C(C)=Nc1ccccc1,-3.6,-8.1,-12.7,-3.1,-31.8,nt,
O=C1c2ccc(Cl)cc2S(=O)(=O)c2cccc(C(=O)N3CCC(Cc4ccccc4)CC3)c21,2.5,13.9,-0.9,-11.9,68.4*,-3.1,
C=C1C(=O)[C@]23C[C@H]1CC[C@H]2[C@]1(C)[C@@H](OC(C)=O)CC[C@@](C)(C(=O)O)[C@H]1C[C@@H]3O,nt,nt,nt,62.8,nt,nt,
CN(C(=S)Nc1ccc(SC(F)F)cc1)C(c1ccccc1)c1ccccc1,0.5,10.6,8.3,7.0,56.2*,6.8,
CCN(CC)S(=O)(=O)c1cccc(C(=O)OC2CC(C)OC2=O)c1 (centres undefined),1.0,11.7,12.3,4.5,-15.5,nt,
CCN(CC)c1ccc(C(NC(=O)C(C)C)c2ccc3cccnc3c2O)cc1 (centres undefined),nt,nt,nt,79.7,nt,nt,
CCCN1CCc2c(sc3nc(SCC)n(-c4ccc(OC)cc4)c(=O)c23)C1,1.6,-1.3,4.0,13.4,18.5,nt,
O=C1c2ccccc2C(=O)c2c(Nc3ccc(CCO)cc3)ccc(O)c21,8.6,-1.3,-0.7,10.7,72.3*,35.5,Full FLuc ctr=33.2
Cc1cc(C)c(NC(=O)c2cccc3c2C(=O)N(C2CCCCC2)C3)c(C)c1,33.3,8.0,2.0,44.0,62.9*,-1.6,
COc1ccc(-c2cnc3c(NC=O)cc(-c4cccc(NS(C)(=O)=O)c4)cn23)cc1OC,nt,nt,nt,18.2,nt,nt,
Cc1ccc(NC(=S)/N=C(\N)Nc2nc(C)c3cc(C)ccc3n2)c(C)c1,17.8,18.3,3.4,10.1,71.9*,41.4*,Full FLuc ctr=79.4*
Cc1ccc(Cn2c(SCC(C)C)nc3c2c(=O)[nH]c(=O)n3C)cc1,1.2,-6.6,7.7,-2.5,60.0*,28.9,
CSc1nnc(-c2ccccc2)o1,-2.5,4.2,-3.6,-9.8,-0.1,nt,
COc1ccc(Nc2nnc(C)c3ccccc23)cc1C(N)=O,-1.2,2.9,5.0,-13.7,9.6,nt,
Cc1ccc2nc(-c3cc(-c4ccccc4)no3)cn2c1,-25.6,-249.2,-34.7,48.9,69.5*,21.9,
CC(C)C(=O)N1CCC1(C)C(=O)Nc1ccc2[nH]ccc2c1 (centres undefined),nt,nt,nt,-17.4,nt,nt,
Cc1ccc(CNC(=O)COc2ccc(S(=O)(=O)N3CCOCC3)cc2)cc1,-9.5,-5.3,10.0,-1.1,10.0,nt,
COc1ccccc1CN1CCC(CNS(=O)(=O)c2cc(-c3onc(C)c3C)ccc2OC)CC1,39.5,-2.9,19.8,-2.4,51.4*,33.4,
Cc1ccc(S(=O)(=O)N(CC(=O)NCCSc2ccccn2)c2ccccc2F)cc1,-12.0,9.0,1.2,14.2,28.1,nt,
Cc1ccc2oc(=O)c3cnn(CC(=O)Nc4cc(-c5cccc(F)c5)no4)c3c2c1,7.8,2.5,6.7,17.9,73.8*,10.5,
CCC(=O)Nc1cc(-c2nn(C)c(=O)c3ccccc23)ccc1OC,-3.4,26.3,4.3,-75.6,30.7,nt,
CCN(C[C@H]1N[C@@](CC)(C(=O)OC)[C@H]2C(=O)N(Cc3ccccc3)C(=O)[C@@H]12)S(=O)(=O)c1ccc(-c2ccccc2)cc1,-3.3,6.9,9.9,18.4,80.3*,79.3*,Full FLuc ctr=34.0
SMILES,Gli-Sufu block,697 NFkB inh,Jurkat NFkB inh,Shn3 inh set2,Mdm2-MdmX inh,Mdm2-MdmX conf,others
O=C(NCc1ccco1)C1CC(c2c(Cl)cccc2Cl)=NO1 (centres undefined),-1.6,1.2,9.9,-5.7,2.1,nt,
Cc1ccc(S(=O)(=O)Nc2cccc(-c3ccc4nnc(C)n4n3)c2)s1,15.0,14.8,-3.5,-25.0,64.7*,24.4,
CCOCc1c(C(=O)NCC(c2ccco2)N2CCCC2)oc2ccccc12 (centres undefined),9.3,12.3,-6.1,2.6,2.8,nt,
COc1ccc(NC(=O)c2cccc3c2C(=O)c2ccc(-c4ccc(F)cc4OCc4ccccc4)cc2S3(=O)=O)cc1,6.7,6.5,2.2,21.9,78.4*,30.9,
Cc1cccc(CN2C(=O)/C(=C\c3ccc(C(=O)NCCN4CCOCC4)cc3)Sc3ccccc32)c1,-0.1,-7.1,-10.3,0.0,80.5*,61.1*,Full FLuc ctr=76.2*
CCC(CCNC(=O)c1ccccc1)(CCNC(=O)c1ccccc1)[N+](=O)[O-],2.4,nt,nt,-0.5,nt,nt,
C=CCC(Nc1ccccc1)C12C=CC(O1)C(C(=O)OC)=C2C(=O)OC (centres undefined),2.0,-56.7,7.2,35.4,89.1*,46.0*,Full FLuc ctr=31.4
COc1ccc(C2=NCCn3nc4cc(OC)ccc4c32)cc1,35.6,-40.1,-21.4,-26.1,-6.1,nt,
Nc1ncnc(NC2CCS(=O)(=O)C2)c1[N+](=O)[O-] (centres undefined),-21.4,1.1,-4.2,-2.1,33.0,nt,
O=C1CCCN1c1ccc(S(=O)(=O)NCCOc2ccccc2)cc1,7.4,-17.6,6.3,2.9,2.0,nt,
CCOc1ccc(NS(=O)(=O)c2ccc(-c3coc(C)n3)cc2)cc1,-6.2,-12.7,10.6,26.7,19.7,nt,
CCOc1ccc(C(=O)NCC(=O)N2CCC3(CC2)NCCc2[nH]cnc23)cc1,-3.2,3.8,6.3,-2.2,13.3,nt,
Brc1cccc(-c2nc3cccnc3nc2-c2cccc(Br)c2)c1,6.8,-10.4,1.7,-34.4,13.3,nt,
O=C(NCCN1CCN(S(=O)(=O)c2ccc([N+](=O)[O-])cc2)CC1)C(=O)Nc1ccccc1,10.0,9.9,-12.7,8.9,70.7*,15.2,
O=C(O/N=C(\c1ccccc1)c1ccccn1)c1cccc2ccccc12,-4.6,-3.4,5.1,-21.4,86.8*,29.1,
Cc1cc(-c2ccc(C)c(S(=O)(=O)NCc3ccc(Br)cc3)c2)on1,-4.7,-15.4,23.4,18.6,64.0*,51.6*,Full FLuc ctr=42.2*
Cc1cc(C)cc(OCC(=O)N(Cc2ccccc2)C2CCS(=O)(=O)C2)c1 (centres undefined),15.2,-4.4,8.8,-9.9,1.3,nt,
CCCCN(CCCC)S(=O)(=O)c1ccc(C(=O)Nc2nnc(COC)o2)cc1,-11.0,-74.6,-10.8,18.6,59.5*,21.7,

# Bioassay records: PubChem, several laboratories
